The text below walks through data of ChEMBL document CHEMBL3433997, “St. Jude Leishmania screening dataset” (2016).

Type in all cases: functional
The target of experiment [1] is Solute carrier family 2, facilitated glucose transporter member 1 (Homo sapiens) (UniProt P11166). As to the kind of experiment: ST_JUDE_LEISH: Cytotoxicity at 2uM final concentration against transgenic Leishmania Mexicana promastigotes LmGLUT1 that are glucose transport deficient and complemented with the human glucose transporter GLUT1. Activity is measured by DNA content using SYBR green in vitro.
Sequence of Solute carrier family 2, facilitated glucose transporter member 1 (Homo sapiens) (P11166 whole entry): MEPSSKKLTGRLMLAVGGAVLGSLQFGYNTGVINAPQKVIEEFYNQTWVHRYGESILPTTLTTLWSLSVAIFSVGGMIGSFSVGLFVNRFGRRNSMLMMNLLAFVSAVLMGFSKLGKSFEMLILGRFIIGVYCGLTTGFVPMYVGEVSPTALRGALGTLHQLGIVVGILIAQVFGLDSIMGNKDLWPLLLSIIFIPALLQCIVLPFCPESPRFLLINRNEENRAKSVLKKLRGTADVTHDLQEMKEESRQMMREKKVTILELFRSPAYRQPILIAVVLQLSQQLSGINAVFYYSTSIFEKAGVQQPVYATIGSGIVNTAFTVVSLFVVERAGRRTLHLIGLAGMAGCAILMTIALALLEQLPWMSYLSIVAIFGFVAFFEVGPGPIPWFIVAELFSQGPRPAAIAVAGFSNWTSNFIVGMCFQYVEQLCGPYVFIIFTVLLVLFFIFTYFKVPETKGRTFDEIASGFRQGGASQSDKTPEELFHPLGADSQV

For experiment [2], the target named is Hexose transporter 1 (Plasmodium falciparum) (UniProt O97467). In words: ST_JUDE_LEISH: Cytotoxicity at 2uM final concentration against transgenic Leishmania Mexicana promastigotes LmPfHT that are glucose transport deficient and complemented with the Plasmodium falciparum hexose transporter. Activity is measured by DNA content using SYBR green in vitro.
In experiment [3] the target is Glucose transporter (Leishmania mexicana) (UniProt O61059). In words: ST_JUDE_LEISH: Cytotoxicity at 2uM final concentration against transgenic Leishmania Mexicana promastigotes LmGT2 that are glucose transport deficient and complemented with the L. Mexicana glucose transporter 2. Activity is measured by DNA content using SYBR green in vitro.

`CCOC(=O)c1ccc(NC(=O)Nc2cccc(-c3ccc(-c4nc5cccc(C)c5[nH]4)s3)c2)cc1`: the values for the inhibition in experiment [1], in experiment [2] and in experiment [3] were -0.56%, 0.81% and 2.18%, respectively.

`CCOc1cc(CC)ccc1C1CCN(CCCCNC(=O)c2ccc(NC(=O)c3ccc(Cl)cc3)cc2)CC1`: the results for the inhibition in experiment [1], in experiment [2] and in experiment [3] were 4.23%, 2.23% and 4.97%, respectively.

In the case of `CCc1ccc(CN2CCC(CNC(=O)c3cc(-c4cccc(F)c4)cs3)C2)cc1` (stereo unspecified), the figures for the inhibition in experiment [1], in experiment [2] and in experiment [3] were -0.39%, 1.94% and 1.42%, respectively.

`COc1ccccc1-c1csc(C(=O)NCC2CCN(Cc3ccc(C(C)(C)C)cc3)C2)c1` (stereo unspecified): the inhibition – broadly, the relative decrease from the control value, in per cent – in experiment [1] turned out to be 1.44%; in experiment [2] it was 0.16%; in experiment [3], 0.22%.

Regarding `Fc1ccc2[nH]c(-c3cccc(-c4ccc(CNCCc5ccncc5)cc4)c3)nc2c1`, the inhibition was 13.9% in experiment [1], 12.6% in experiment [2] and 11.4% in experiment [3].

As for `Cc1cccc2nc(-c3ccc(-c4ccc(CN5CCCC(N)C5)cc4)cc3)[nH]c12` (stereo unspecified), the inhibition came to 8.17% in experiment [1], 11% in experiment [2] and 2.6% in experiment [3].

In the case of `CCCCc1ccc2[nH]c(NC(=O)OC)nc2c1`, the inhibition worked out at 10.2% in experiment [1], 7.79% in experiment [2] and 9.56% in experiment [3].

On to `CCCCCC(C)NC[C@@H](O)[C@H](Cc1ccccc1)NC(=O)c1cc(NCC)cc(N2CCCCS2(=O)=O)c1` (stereo partly specified), for which the inhibition in experiment [1] was -0.71%; in experiment [2], 1.3%; in experiment [3] it was 0.36%.

For the molecule `CCc1cc(Br)c(CNCCCNc2cc(=O)c3ccccc3[nH]2)s1`, the inhibition in experiment [1] was 0.41%; in experiment [2], -0.52%; in experiment [3] it was -2.7%.

For the molecule `CCc1c(C(=O)NC2CCC(N3CCC(c4ccccc4C)CC3)CC2)[nH]c2ccc(Br)cc12` (stereo unspecified), the inhibition in experiment [1] was 5.69%; in experiment [2], 5.55%; in experiment [3], 3.97%.

For the molecule `Cc1ccc(-n2nc3ccc(NC(=O)c4ccc([N+](=O)[O-])o4)cc3n2)cc1C`, the inhibition in experiment [1] was determined as 60.8%; in experiment [2] it was 82.4%; in experiment [3], 40.3%.

Turning to `O=C(Nc1ccc([N+](=O)[O-])cc1Br)c1cc2ccccc2nc1Cl`, the values for the inhibition in experiment [1], in experiment [2] and in experiment [3] were 8.95%, 8.73% and 7.12%, respectively.
